Assay outcomes deposited in PubChem BioAssay by National Center for Advancing Translational Sciences (NCATS).
GALK inhibitor: qHTS Assay for Inhibitors of Human Galactokinase (GALK); P51570; Purified GALK, Kinase-Glo residual ATP luminescence; Potency, µM (doses to about 57.5 µM), for the others: top-dose activity change, negative = inhibition, actives largely listed as inhibitors; actives 0.007% (n = 270,000); AID 1868, 2009; note: potency is the fitted concentration of half-maximal effect
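Galactose (100 uM) and ATP (35 uM) were turned over by 5 nM GALK for 1 h at RT. Kinase-Glo Plus then converted the remaining ATP into a luminescent signal.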
PLK1 PBD inh: qHTS for Inhibitors of PLK1-PDB (polo-like kinase 1 - polo-box domain): Primary Screen | Potency, µM, for the others: max response, negative = inhibition, most hits filed as inhibitors | Serine/threonine-protein kinase PLK1 (Homo sapiens), P53350 | actives 2.8% (n = 360,000) | Plk1 PBD binding of FITC phosphopeptide, fluorescence polarization | AID 720504, 2013; note: potency is the fitted concentration of half-maximal effect; series mostly up to about 57 µM; nearly all actives have a fitted effect of over 65% in size
Coupling enz: qHTS Assay for Inhibitors of Fructose-1,6-bisphosphate Aldolase from Giardia Lamblia: Coupling assay counterscreen; activity change, negative = inhibition, % at 58.2 µM, hits read low; AID 2472, 2010; coupling enzyme system counterscreen, AmpLite Red fluorescence; actives 0.67% (n = 290,000); in the data active = activity change below about -30%
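Counterscreen lacking aldolase: glyceraldehyde-3-phosphate coupling-enzyme reagent preincubated 10 min at RT with compound (at 57.5 uM final), then substrate/coupling system with AmpLite Red added; fluorescence read at 525/598 nm after 20 min RT.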
USP2a block: qHTS Assay for Inhibitors of Ubiquitin-specific Protease USP2a Using CHOP2 as the Reporter | Potency, µM (top dose mostly 38.3 µM), inactives show top-dose activity change, negative = inhibition, hits mostly inhibitors | AID 463254, 2010 | actives 0.01% (n = 330,000) | USP2 core, Ub-CHOP2 coupled fluorogenic reporter, 485/531;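 note: potency is the fitted concentration of half-maximal effect; plate controls were DMSO wells for no effect and full inhibition by NEM control for full effect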
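Deubiquitinase activity read as fluorescence (485/531 nm) after Ub-CHOP2 cleavage activates the enterokinase reporter on its substrate; USP2 core 10nM, Ub-CHOP2 and substrate 25nM each, 30min compound preincubation then 60min RT; data normalized to NEM, curves fitted.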
VDR inhibitor: Inhibitors of the vitamin D receptor (VDR): qHTS; Vitamin D3 receptor (Homo sapiens), P11473; VDR-SRC2-3 peptide fluorescence polarization, 2 h; Potency, µM, for inactives: max response, negative = inhibition, actives largely listed as inhibitors; actives 0.93% (n = 400,000); note: potency is the fitted concentration of half-maximal effect
Target sequence (P11473 whole entry, looked up): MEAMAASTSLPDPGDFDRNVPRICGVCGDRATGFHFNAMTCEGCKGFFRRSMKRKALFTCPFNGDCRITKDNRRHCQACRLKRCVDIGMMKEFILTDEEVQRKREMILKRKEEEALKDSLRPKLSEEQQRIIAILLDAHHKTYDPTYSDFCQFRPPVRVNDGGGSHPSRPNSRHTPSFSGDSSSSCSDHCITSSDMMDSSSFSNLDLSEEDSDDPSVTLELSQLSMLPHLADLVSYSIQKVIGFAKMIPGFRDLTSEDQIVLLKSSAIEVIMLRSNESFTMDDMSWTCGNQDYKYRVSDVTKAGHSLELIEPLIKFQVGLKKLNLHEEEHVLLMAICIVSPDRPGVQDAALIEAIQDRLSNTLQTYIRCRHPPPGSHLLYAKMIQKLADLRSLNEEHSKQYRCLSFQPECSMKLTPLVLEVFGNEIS
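Reagent solutions, kept cold and dark, are dispensed first; compounds are then pinned in at 23 nl, plates briefly spun, and incubated 2 h at ambient temperature. Inhibition of VDR–SRC2-3 peptide binding is read by fluorescence polarization.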
USP1 inh: Inhibitors of USP1/UAF1: Primary Screen; Ubiquitin carboxyl-terminal hydrolase 1 (Homo sapiens), O94782; recombinant USP1/UAF1, Ub-Rhodamine cleavage fluorescence; Potency, µM (titrated, usually from 57.1 µM), for the others: at the highest dose activity change, negative = inhibition, hits mostly inhibitors; actives 0.23% (n = 390,000); AID 743255, 2014; note: potency is the fitted concentration of half-maximal effect; nearly all actives have a fitted effect of over 60% in size
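USP1/UAF1 complex at 1 nM was preincubated with compound for 15 min at room temperature, then Ub-Rho substrate (150nM final) was added. Fluorescence (480/540 nm) was read kinetically, 6 reads every 60 seconds.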
* hit, by the source's call; ? = inconclusive; nt = not tested or not shown. The list is not random: actives were taken first. Their share in the collection is about 3.2%. Unless noted, calls come from the whole dose curve; as a rule, active = well fitted curve in the direction sought with a large enough effect; inconclusive = small, poorly fitted or top-dose-only effect, or another doubt; inactive = no such curve, though single readings can be large; an effect the other way counts as inactive or inconclusive. Unless noted, % is set by controls: 0 for no effect and ±100 for the full control effect.

SMILES | GALK inhibitor | PLK1 PBD inh | Coupling enz | USP2a block | VDR inhibitor | USP1 inh
CNc1ccc(-c2nc3ccccc3s2)cc1 | nt | nt | -9 | nt | 11µM* | nt
CN1CCN(NS(=O)(=O)c2ccc(Cl)s2)CC1 | 2% | 8.4µM* | 0 | 3% | ? | 0%
CC(=O)c1cc(NC(=O)c2cccc(C(F)(F)F)c2)c(=O)oc1/C=C/N(C)C | -4% | 9% | 3 | 3% | 14% | ?
CCOC(=O)c1c(C)[nH]c(C(=O)COC(=O)C2=NNC(=O)CC2)c1C | 1% | -11% | 1 | 7% | -11% | -20%
CCCN1C(=O)C2(SC(NC(C)=O)=NN2C(C)=O)c2cc(C)ccc21 (stereo unspecified) | 0% | 2% | -2 | 4% | -2% | -4%
CCOC(=O)C(=CNNc1ccccc1)C(=O)OCC | 1% | ? | 2 | 0% | 50µM* | 3%
Cn1c(NNC(=O)c2c(F)cccc2F)cc(=O)n(C)c1=O | 2% | -8% | 2 | -1% | 1% | -17%
COc1cccc(-n2nnnc2SCC(=O)Nc2cccc(NC(C)=O)c2)c1 | 0% | 1% | 4 | -5% | 4% | 28%
NC(=O)C1CCN(c2nc3ccccc3nc2NS(=O)(=O)c2ccc(Br)cc2)CC1 | nt | -27% | nt | 4% | 10% | 4%
O=C1C(Nc2ccccc2)=C/C(=N/S(=O)(=O)c2cccs2)c2ccccc21 | 3% | -24% | -38* | 2% | -14% | 2.5µM*
Cc1ccnc(NC(=O)CCC(=O)N(CC(=O)NCc2ccccc2)c2ccc3c(c2)OCO3)c1 | 1% | 3µM* | 5 | 2% | -4% | -1%
CCCOc1ccc(-c2nc(SCc3ccccc3)[nH]c(=O)c2C#N)cc1OC | nt | 27µM* | -1 | 1% | -15% | -9%
OCCOC[C@H]1O[C@H](OCCO)[C@H](OCCO)[C@@H](OCCO)[C@@H]1OCCO (tested in a mixture with another compound) | nt | nt | nt | nt | -2% | nt
CNc1nc(-c2ccc(OC)cc2)c(-c2ccc(OC)cc2)s1 | 12% | -8% | -6 | -16% | -4% | -14%
COc1c(OC(C)=O)c(=O)n2c3ccccc3c3ccnc1c32 | nt | 24µM* | nt | 2% | -7% | -15%
Cc1ccsc1/C=C1/CN(C)Cc2c1nc1ccccc1c2C(=O)O | 4% | -12% | 0 | 5% | -12% | -7%
Cc1ccc(-c2ccc(CCC(=O)O)n2C(C)C)cc1 | 1% | ? | 11 | -2% | 0% | -10%
CC(C)NCCOc1cccc(Br)c1 | 0% | 1% | -1 | -1% | -17% | -10%
Cc1cccc(-n2c(O)c(C=Nc3cccc(O)c3)c3ccccc3c2=O)n1 | -3% | 15µM* | -2 | -2% | ? | -17%
O=c1[nH]c(=O)n(Cc2ccc(Oc3ccccc3)cc2)cc1Br | nt | nt | -3 | -3% | nt | nt
COc1ccc(-c2nn(-c3ccccc3)cc2/C=C2/SC(=S)N(CCC(=O)O)C2=O)cc1 | 0% | 21µM* | -1 | -2% | ? | -19%
COC(=O)C1Sc2[nH]c(=O)sc2C(c2ccc(Cl)cc2)C1C(=O)OC (stereo unspecified) | 2% | ? | 10 | ? | -7% | 2%
COC1=CC(=O)c2nc(Cl)ccc2C1=O | nt | -19% | nt | nt | nt | nt
CC1=C/C(=C\c2ccc3c(c2)OCO3)C(=O)S1 | -1% | -21% | 0 | 3% | -12% | ?
CCCCCC(=O)Nc1ccc(S(=O)(=O)Nc2nccc(C)n2)cc1 | 7% | -5% | 4 | -1% | 3% | -4%
SMILES | GALK inhibitor | PLK1 PBD inh | Coupling enz | USP2a block | VDR inhibitor | USP1 inh
COc1cc(/C=C(\C#N)c2nc3ccccc3s2)cc([N+](=O)[O-])c1O | -2% | 21µM* | -2 | 2% | -17% | -22%
C/C=C/Cn1c(SCc2ccccc2)nc2c1c(=O)[nH]c(=O)n2C | 0% | 24µM* | 4 | 3% | ? | -12%
Nc1nc2n(n1)C(c1ccccc1)CC(c1ccc(F)cc1)N2 (stereo unspecified) | 2% | -11% | 8 | -1% | -19% | -8%
O=C1CNC(=O)/C1=C/c1ccc(Br)cc1 | 3% | 7.5µM* | 5 | 1% | 5% | -11%
CCOC(=O)C(NC(=O)NC1CCCCC1)(c1ccccc1)C(F)(F)F (stereo unspecified) | 0% | -1% | 3 | 0% | -1% | -8%
O=C1[C@H]2[C@H]3[C@H](O)[C@H](O)C/C(=N/OC[C@@H](O)COCc4ccco4)[C@@H]3CC[C@@H]2C(=O)N1Cc1ccc2c(c1)OCO2 | nt | nt | 1 | nt | nt | nt
O=C(Cc1ccc(S(=O)(=O)N2CCOCC2)s1)Nc1nc2c(s1)CCCC2 | 3% | ? | -59* | ? | -8% | ?
CCCCCCCC1CC(/C(C)=N/NC(N)=O)OC1=O (stereo unspecified) | nt | 12µM* | 5 | -4% | 45µM* | -18%
Cc1sc(-c2ccccn2)nc1OC(=O)c1ccc(Cl)c(Cl)c1 | 0% | -5% | 2 | 0% | -14% | -14%
COC(=O)CN1C(=O)[C@H]2[C@@H](c3ccc(C)o3)N3C(=O)CN(Cc4ccc(-c5ccccc5)cc4)C(=O)[C@@]3(C)[C@H]2C1=O | nt | -16% | -1 | 0% | ? | -16%
CCOC(=O)CCSc1n[nH]c(=S)s1 | 1% | ? | 6 | 1% | 17% | 6%
CCC(C)N(C(=O)CSc1ccc(NC(C)=O)cc1)C1CCS(=O)(=O)C1 (stereo unspecified) | 0% | 30µM* | -3 | 0% | 3% | -4%
O=C1CCc2cc(S(=O)(=O)N3CCC(C(=O)NCCC4=CCCCC4)CC3)ccc2N1 | 2% | 21µM* | 3 | 1% | -38% | -5%
Cc1ccccc1N/N=C/c1sc(=O)n(Cc2cccc(C(=O)O)c2)c1Cl | 2% | 27µM* | 6 | 0% | ? | -30%
CC1=CC(=O)C=C(C)C1=NOC(=O)/C=C\c1ccccc1 | 0% | 1.3µM* | -16 | 6% | 2% | -3%
O=C(O)c1cccc(N2C(=O)c3ccc(C(=O)c4cccc([N+](=O)[O-])c4)cc3C2=O)c1 | 1% | -5% | 9 | 7% | -7% | -20%
Nc1c(S(=O)(=O)O)cc(NC(=O)c2ccccc2)c2c1C(=O)c1ccccc1C2=O | -2% | 21µM* | -8 | -9% | ? | -18%
CC(=O)OCC1=C(C(=O)O)N2C(=O)C(NC(=O)c3ccc(COc4c(C)cccc4Cl)o3)C2SC1 (stereo unspecified) | 0% | -15% | 0 | -3% | 16µM* | -10%
O=C(NC(=S)Nc1ccc(CN2CCOCC2)cc1)c1ccc([N+](=O)[O-])cc1 | -2% | ? | 0 | 1% | -6% | -21%
O=C(O)CC(C(=O)O)n1nc(-c2ccccc2)cc1-c1ccccc1 (stereo unspecified) | 6% | -10% | 12 | -1% | -18% | -2%
